# Results from PubChem BioAssay (NCI).
# This is part of a sample that, as a whole, favours compounds with a hit. Of some 83,000 tested, about 20% had one in any assay.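 Compound tested at a single concentration for 48 hours in 96-well plates; a percent growth value below 10 was scored as active.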 Values without a mark were called inactive. Active and inactive are the calls of the source.
# Key:
# Test in all cases: NCI-60 one-dose screen, 48 h (100 = growth as untreated, 0 = no growth, -100 = all killed)
# Conditions in all cases: 10 µM unless noted
# [1] = tested on: DU-145 prostate
# [2] = tested on: K-562 leukemia
# [3] = tested on: MALME-3M melanoma
# [4] = tested on: MDA-MB-231 breast
# [5] = tested on: RXF 393 renal
# [6] = tested on: SF-268 CNS
# [7] = tested on: SF-295 CNS
# [8] = tested on: SF-539 CNS
# [9] = tested on: UACC-257 melanoma
# [10] = tested on: M14 melanoma
Compound,growth [1],growth [2],growth [3],growth [4],growth [5],growth [6],growth [7],growth [8],growth [9],growth [10]
O=[N+]([O-])c1ccccc1Nc1ccc2ccccc2c1,107%,84.8%,106%,91.9%,133%,95.5%,98.3%,97%,92.8%,91.3%
CN(C)c1ccc(CNCCO)cc1,105%,97.9%,103%,110%,113%,101%,103%,97.5%,85.4%,96.7%
CC(C)(C)CC(C)(C)Nc1c(-c2c(O)c3ccccc3oc2=O)nc2sc3ccccc3n12,53.7%,11.8%,50.7%,61.9%,65.9%,48%,3.5% (active),44%,38.1%,41.7%
N=C(N)c1ccc(-c2ccc(-c3ccccc3)o2)o1,46.3%,9.73% (active),50.3%,29.8%,47%,38.1%,44%,35.3%,69.3%,14.1%
COc1ccc(C(=O)C/C(=C\c2ccc(O)c(OC)c2)C(=O)NN)cc1,101%,47.2%,93.4%,65.4%,107%,92.4%,102%,80.8%,81.5%,91.5%
CCN(CC)CCN1C(=O)c2c(c3c4ccccc4[nH]c3c3ccc4ccccc4c23)C1=O,-92.3% (active),-33% (active),-85.7% (active),-78.9% (active),47.1%,-45% (active),48.3%,-85.7% (active),105%,-85% (active)
CCOC(=O)C1=C(CCl)N(C)C(=O)NC1c1ccc2c(c1)OCO2 (stereo not given),33.4%,16.7%,65%,65.3%,41.3%,91.6%,95.1%,32.5%,59.5%,42.1%
COc1ccc(N=C2NN=C(c3c[nH]c4ccccc34)CS2)cc1OC,65.9%,36.6%,69.3%,55.4%,68.6%,56.2%,-31.9% (active),51.8%,77.4%,34%
CCC(C)(C)c1ccc(Nc2ccc(Nc3ccc(C(C)(C)CC)cc3)cc2)cc1,93.8%,80.4%,97.4%,93.5%,83.4%,98.6%,102%,102%,80.3%,92.5%
c1cc(OCCN2CCCCCC2)ccc1CNc1ccc2nc(CCC3CCCCC3)[nH]c2c1,69.8%,3.02% (active),-72.6% (active),25.5%,56.2%,69.9%,79.1%,72.8%,31.8%,-69.9% (active)
CC1(C)CC[C@]23CC[C@]4(C)[C@H](CC[C@@H]5[C@@]6(C)CCNCC(C)(C)[C@@H]6CC[C@]54C)[C@H]2[C@H]1OC3,98.5%,16.9%,104%,96.6%,101%,111%,108%,99.5%,92.5%,92.8%
O=C(C[C@]1(O)C(=O)Nc2ccc(Br)cc21)c1ccco1,106%,93.8%,84.1%,98.6%,108%,88.5%,103%,104%,101%,99.1%
CCOC(=O)c1c(C)nc2c(c1N)C(=O)C(=O)N2Cc1ccc(OC)cc1,84.7%,28.8%,58.7%,79.7%,87.9%,64.7%,74.3%,45.5%,76.2%,68.8%
CCn1cc(Cc2cc(C(=O)Nc3cc4cc(OC)c(OC)cc4c(C)n3)ccc2Cl)cn1,55.3%,34.4%,63.4%,36.3%,73.2%,49.3%,39.7%,8.23% (active),40.9%,32.6%
N#Cc1c(-c2ccc(Br)cc2)nc2c(N=Nc3ccc(S(N)(=O)=O)cc3)c(N)nn2c1N,33.2%,36.3%,57.7%,41.2%,42.2%,55.9%,61.9%,38.6%,82.6%,41.4%
Cc1ccc(OCCOCCOCCOCCOCCOc2ccc(C)n(O)c2=S)c(=S)n1O,17.3%,14.5%,16.5%,29.8%,40.6%,12.5%,16.8%,1.52% (active),-3.93% (active),-4.25% (active)
Oc1ccc(-c2nc3ccc4[nH]ncc4c3c3c2CCCC3)c(F)c1,37%,19.5%,24.9%,59.9%,16%,36.5%,43.6%,15.6%,44.5%,16.7%
Nc1cccc(-c2ccc(COc3ccc(CC4SC(=O)NC4=O)cc3)cc2)c1 (stereo not given),83.2%,21.6%,42.5%,73.4%,77.7%,70.6%,63.8%,64.3%,71%,36.5%
COCCn1cc(-c2csc(-c3c[nH]c4ccc(F)cc34)n2)c2cccnc21,64.6%,8.38% (active),45%,27.5%,65%,46.5%,16.1%,46.8%,36.5%,13.2%
O=C(Nc1ccc(Oc2cccc(Cl)c2)c(Cl)c1)c1cccnn1,86.3%,77%,104%,95.5%,90.3%,83.9%,82.2%,95.3%,104%,92.8%
O=C(/C=C/C12c3ccccc3C(c3ccccc31)C1C(=O)NC(=O)C12)c1ccc(Cl)cc1Cl (stereo not given),23%,7.41% (active),48.2%,19.3%,-4.59% (active),33.3%,40.8%,39.4%,41%,24.4%
Cc1ccc2c(c1)=C/C(=C\c1cc(-c3ccccc3)[nH]c1O)C(=O)N=2,61.6%,13.7%,54.5%,50.6%,34.5%,47.4%,32.8%,8.94% (active),64.7%,17.8%
N#CC1=C(N)Oc2c(sc3c(F)cccc23)C1c1ccc([N+](=O)[O-])cc1 (stereo not given),3.51% (active),1.99% (active),-24.3% (active),-66.2% (active),-57.3% (active),-23.1% (active),-70.3% (active),-79.2% (active),-17.2% (active),-50.9% (active)
O=C(NC1CCC(Br)CC1)C1CCCC(S(=O)(=O)NC2CCCCC2)C1 (stereo not given),29.9% [25 µM],8.64% [25 µM] (active),19.5% [25 µM],36.1% [25 µM],37.2% [25 µM],20.8% [25 µM],-4.06% [25 µM] (active),28.8% [25 µM],-6.91% [25 µM] (active),22.1% [25 µM]
O=C1/C(=C/c2ccc(Cl)cc2)CN(C(=O)C(Cl)Cl)C/C1=C\c1ccc(Cl)cc1,-89.7% (active),-3.91% (active),-65% (active),-23.9% (active),-88.2% (active),-74.9% (active),-86.7% (active),-96.3% (active),-42.3% (active),-68.7% (active)
CCOC(=O)/C(=C(/C)NCC(C)C)c1cc(O)c(O)c2c(C)cc(=O)[nH]c12,64.5%,24.5%,53.8%,61.3%,83%,24.1%,52.3%,35.7%,83.5%,53.3%
